Bioassay records (PubChem)
M1 ag: human M1 muscarinic receptor agonism; CHO-K1 hM1, Fluo-8 calcium fluorescence, agonist mode; 0% DMSO, 100% acetylcholine EC100; activation, % at 3 µM; actives 0.33% (n = 360,000);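 active means activation above the run's mean compound activation plus 3 SD, cut at about 16% in these data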;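 further: peak over basal fluorescence ratio within a 140 s kinetic read after compound addition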
Target sequence (P11229 whole entry, looked up): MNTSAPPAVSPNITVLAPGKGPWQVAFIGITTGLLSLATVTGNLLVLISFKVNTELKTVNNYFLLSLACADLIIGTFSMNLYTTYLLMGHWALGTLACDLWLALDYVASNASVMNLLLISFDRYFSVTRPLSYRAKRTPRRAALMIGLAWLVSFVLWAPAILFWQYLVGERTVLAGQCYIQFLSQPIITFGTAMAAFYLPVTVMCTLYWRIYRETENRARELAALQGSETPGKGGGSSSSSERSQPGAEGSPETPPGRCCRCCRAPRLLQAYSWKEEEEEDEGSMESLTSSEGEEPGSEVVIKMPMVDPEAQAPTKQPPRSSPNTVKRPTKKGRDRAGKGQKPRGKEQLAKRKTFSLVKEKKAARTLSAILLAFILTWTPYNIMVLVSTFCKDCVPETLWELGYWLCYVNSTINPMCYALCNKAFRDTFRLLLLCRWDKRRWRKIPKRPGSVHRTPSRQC
M1 ag parental: M1 agonist counterscreen hit in parental CHO-K1 cells | Fluo-8 calcium fluorescence; scaled to maximal ATP response, vehicle zero | activation, % at 3 µM | actives 0.48% (n = 360,000) | AID 602248; in the data active means activation above about 15%;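 further: untransfected CHO-K1 host cells lacking M1 receptor as counterscreen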
CHO-K1 Ca antag: M1 antagonist counterscreen hit in parental CHO-K1 cells. inhibition, % at 3 µM. actives 0.6% (n = 360,000). ATP-induced calcium, Fluo-8 fluorescence;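 active means inhibition above a per-plate cutoff, the plate's mean sample inhibition plus 3 SD, cut at about 24% in these data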
CHRM1 antagonist: antagonists of human M1 muscarinic receptor; actives 1.3% (n = 360,000); CHO-K1 hM1, Fluo-8 calcium fluorescence, ACh EC80 antagonist; P11229; inhibition, % at 3 µM;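 active means percent inhibition above its own plate's cutoff, namely the mean of that plate's compound wells plus 3 SD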;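 further: peak over basal fluorescence ratio during 140 s after agonist addition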
M1 PAM: potentiates human M1 receptor response to acetylcholine. P11229. activation, % at 3 µM. CHO-K1 hM1, Fluo-8 calcium fluorescence, ACh EC20; 0% = ACh EC20, 100% = maximal ACh. actives 0.088% (n = 360,000). AID 588819; in the data active means activation above about 19%, passing the limit was not always enough
M1 PAM parental: counter-screen for M1 PAMs: effect in parental CHO-K1 cells. ATP EC20, Fluo-8 calcium fluorescence; 0% at ATP EC20, 100% at ATP max. AID 602247. actives 0.02% (n = 360,000). activation, % at 3 µM;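 active means activation above the run cutoff, the mean activation of all test compounds plus 3 SD, cut at about 40% in these data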;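 further: peak over basal fluorescence ratio in a 140 s read after ATP addition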
Each line names hits and unclear results; the compound was inactive in the other large screens. The list is not random: actives were taken first. Their share in the collection is about 2.4%.

Cc1ccccc1OCC(=O)NCCCNC(=O)c1ccncc1	M1 PAM 28
COc1ccccc1CNC(=O)OCc1nccnc1C(=O)Nc1ccc(Br)cn1	none
CCC(=O)Nc1cc(-c2cc3ccccc3oc2=O)ccc1OC	none
CCN(CC)c1ccc(C(=O)O)cc1	CHO-K1 Ca antag 24.7
N#CC1=C(N)OC2=C(C(=O)CC(c3ccccc3)C2)C1c1ccc2c(c1)OCO2 (configuration not stated)	CHRM1 antagonist 62
COc1cccc(C2c3[nH]c4ccccc4c3CCN2Cc2cnc(C)s2)c1OC (configuration not stated)	CHRM1 antagonist 35
O=C(c1cccc(Cl)c1)N1CCN(Cc2ccncc2)CC1	CHO-K1 Ca antag 24.8
c1ccc(-c2ncc(-c3ccn[nH]3)s2)cc1	CHO-K1 Ca antag 29
CC1CCN(CCOCCSc2ccc(Cl)cc2)CC1	CHO-K1 Ca antag 27
CCC(C)c1ccccc1OCCOCCN1CCCC1 (configuration not stated)	none
Cc1ccc(C)n1-n1c(C)nc2sc3c(c2c1=O)CCCCC3	CHRM1 antagonist 28
O=C(NN=Cc1ccccc1C(=O)O)c1cccc(S(=O)(=O)Nc2cccc(C(F)(F)F)c2)c1	none
COc1cccc(NS(=O)(=O)c2ccc(-n3cccn3)cc2)c1	M1 ag parental 16, CHRM1 antagonist 44
CN1CCN(CC(=O)Nc2c(C(=O)c3ccccc3)oc3ccccc23)CC1	CHRM1 antagonist 60
COCCCN1CC(=O)N2C(c3ccccc3)c3[nH]c4ccccc4c3C[C@H]2C1=O (some centres not stated)	none
COc1ccc(NS(=O)(=O)c2ccc(N3CCCCC3)c(N)c2)cc1	CHRM1 antagonist 36
CCCCNc1c(-c2cccc(-c3cc(C(C)=O)cs3)c2)nc2ccc(C)cn12	CHRM1 antagonist 37
O=C(c1ccccc1)c1ccc(OCCOCCN2CCN(Cc3ccccc3)CC2)cc1	CHRM1 antagonist 87.3
O=C(c1cc(COc2ccc(F)cc2Cl)on1)N1CC[C@@H]2CCCC[C@H]2C1	none
CCOC(=O)C1(Cc2ccccc2)CCCN(C(=O)c2cnn(CC)c2)C1 (configuration not stated)	CHO-K1 Ca antag 29
COc1cccc(NC(=O)CN(C)C(=O)c2cc(-c3ccccc3)nc3ccccc23)c1	none
COc1cccc(-c2ccc(NC(=O)C3CCCN(Cc4cnn(C)c4C)C3)cc2)c1 (configuration not stated)	none
Cn1c(CSCc2ccc(F)cc2)nnc1SCC(=O)Nc1nccs1	CHO-K1 Ca antag 26
CN1C(=O)/C(=C/c2ccccc2OCc2ccc(F)cc2)N(C)C1=S	CHRM1 antagonist 100.2
O=C(NCCC(=O)N1CCN(c2ccccc2O)CC1)c1ccc(Br)cc1	M1 PAM 22
COc1cccc(CN2CCCC(C(=O)Nc3ccc(-c4cscn4)cc3)C2)c1 (configuration not stated)	CHRM1 antagonist 35
O=C(O)CC(c1ccc(Cl)cc1)N1Cc2ccccc2C1=O (configuration not stated)	none
CCN(CC)CCCNC(CC(=O)Nc1cccc([N+](=O)[O-])c1)C(=O)O (configuration not stated)	none
CCOC(=O)c1[nH]c2ccc(OC)cc2c1NC(=O)CN1CCC2(CC1)OCCO2	none
N#CC1=C2SCN(Cc3ccccc3)CN2C(=O)CC1c1cccs1 (configuration not stated)	CHO-K1 Ca antag 27
CC(=O)Nc1cccc(-c2nnc(SCC(=O)n3c4c(c5ccccc53)CCCC4)n2C)c1	none
CC(=O)N/N=C(\C)C1COc2ccccc2O1 (configuration not stated)	none
OC(COC(c1ccccc1)c1ccccc1)CN1CCN(c2cccc(Cl)c2)CC1 (configuration not stated)	none
CC(=O)Nc1ccc(S(=O)(=O)N(CC(=O)Nc2cc(C)on2)Cc2ccc(F)cc2)cc1	none
CCOC(=O)c1nonc1NC(C)=O	none
Cc1cc(C)c(CN2CCN(CCCn3ccc(NC(=O)OCc4ccccc4)nc3=O)CC2)c(C)c1	CHRM1 antagonist 42.4
CN1CCN(c2nc(-c3ccc(Cl)c(Cl)c3)nc3ccccc23)CC1	none
COc1ccc(C(=O)NCC(c2cccs2)N2CCc3ccccc32)c(OC)c1 (configuration not stated)	M1 PAM parental 58
COc1ccccc1C1c2[nH]c3ccccc3c2CCN1Cc1cnc(C)s1 (configuration not stated)	none
CCN(CC(=O)Nc1ccccc1C(F)(F)F)C(=O)CN1C(=O)NC2(CCCCC2)C1=O	CHO-K1 Ca antag 26.8
COc1ccc(-c2csc(NC(=O)c3ccccc3F)c2C(=O)O)cc1	none
O=C(Cn1nc(C(=O)O)c2ccccc2c1=O)Nc1cc(S(=O)(=O)N2CCCCC2)ccc1Cl	none
CCOCc1cc(CN2CCC(CCC(=O)NC3CC3)CC2)ccc1OC	none
COc1ccc(CCN2CC(C(=O)NCCN3CCOC3=O)CCC2=O)cc1 (configuration not stated)	none
O=C(COc1ncnc2ccccc12)N1CCN(S(=O)(=O)c2ccc(Cl)cc2)CC1	CHO-K1 Ca antag 63
CCCCNC(=S)Nc1ccc([N+](=O)[O-])cc1	CHO-K1 Ca antag 34, CHRM1 antagonist 27
CCC(C)c1ccccc1OCCCCN1CCCC1 (configuration not stated)	CHRM1 antagonist 48
COc1ccc(O)c(CN2CCC(n3nccc3NC(=O)c3ccccc3Cl)CC2)c1	none
COc1cccc(Nc2ccc(-n3ccnc3)nn2)c1	M1 ag parental 15
CC1CCN(CCCCOc2ccc(C(C)(C)C)cc2)CC1	CHRM1 antagonist 59.5
C[C@H](O)[C@@H]1C(=O)N2CCc3ccc(N4CCN(C)CC4)cc3[C@@H]2C[C@@H]1N(C)C(=O)c1ccco1	none
CNc1ccc(-c2cccc([N+](=O)[O-])c2)cn1	none
COCOc1cccc(CN2CCC2(C)C(=O)Nc2ccc3c(c2)OCO3)c1 (configuration not stated)	none
CCCCN(C)C(=O)c1sc(=O)n(Cc2c(C)cccc2C)c1C	none
Cc1nnc(SCC(=O)c2cc(C)n(-c3c(C)n(C)n(-c4ccccc4)c3=O)c2C)s1	none
